# Screening results (PubChem BioAssay)
# Most compounds without a hit are left out; they make up all but 18% or so of the library.
# HepG2 tox = counter-screen for TGF-b inhibitors: cytotoxicity in HepG2 cells; AID 588856; 410,000 tested, 0.76% active; Potency, µM (series often up to 46.1 µM), without a hit: at the highest dose activity change, negative = cytotoxicity, most hits filed as cytotoxic; HepG2 CAGA-GFP viability, ATP luminescence, 18 h; also: potency is read from the fitted curve at half-maximal effect
#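 HepG2 CAGA-GFP cells (1000/well, DMEM with 1% FBS) received compound, then TGF-beta at 500 pg/mL final, and were incubated 18 hours at 37 degrees C. Viability was read by CellTiter-Glo luminescence. Media-only wells were set as complete cell-killing and DMSO as no toxicity.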
# TGFb SMAD3 inh = TGF-b pathway inhibition | HepG2 CAGA-GFP TGF-b/SMAD3 reporter, GFP fluorescence, 18 h; TGF-beta stimulated, 500 pg/mL final | Potency, µM (highest dose often 46.1 µM), for the others: at the top dose activity, negative = inhibition, most hits filed as inhibitors | 410,000 tested, 1.2% active; also: potency is read from the fitted curve at half-maximal effect; % is scaled to controls: 0 for no effect and ±100 for the full control effect; nearly all actives have a fitted effect of over 65% in size
#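 Read-out: total well GFP (ex488/em500-530) summed from mean per-cell fluorescence. Cells: HEPG2 CAGA-GFP, 1% FBS DMEM, 18 h at 37 degrees C with 500 pg/mL final TGF-beta. Unstimulated wells served as the full-inhibition control; stimulated DMSO wells = 0%.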
# TDP1 block = inhibitors of human tyrosyl-DNA phosphodiesterase TDP1; Potency, µM (series often up to 130 µM), inactives show top-dose activity change, negative = inhibition, hits mostly inhibitors; recombinant TDP1, AlphaScreen DNA substrate cleavage; Q9NUW8; 350,000 tested, 0.28% active; also: potency is read from the fitted curve at half-maximal effect; % is scaled to controls: 0 for no effect and ±100 for the full control effect; nearly all actives have a fitted effect of over 40% in size
# Target sequence (Q9NUW8 whole entry, looked up): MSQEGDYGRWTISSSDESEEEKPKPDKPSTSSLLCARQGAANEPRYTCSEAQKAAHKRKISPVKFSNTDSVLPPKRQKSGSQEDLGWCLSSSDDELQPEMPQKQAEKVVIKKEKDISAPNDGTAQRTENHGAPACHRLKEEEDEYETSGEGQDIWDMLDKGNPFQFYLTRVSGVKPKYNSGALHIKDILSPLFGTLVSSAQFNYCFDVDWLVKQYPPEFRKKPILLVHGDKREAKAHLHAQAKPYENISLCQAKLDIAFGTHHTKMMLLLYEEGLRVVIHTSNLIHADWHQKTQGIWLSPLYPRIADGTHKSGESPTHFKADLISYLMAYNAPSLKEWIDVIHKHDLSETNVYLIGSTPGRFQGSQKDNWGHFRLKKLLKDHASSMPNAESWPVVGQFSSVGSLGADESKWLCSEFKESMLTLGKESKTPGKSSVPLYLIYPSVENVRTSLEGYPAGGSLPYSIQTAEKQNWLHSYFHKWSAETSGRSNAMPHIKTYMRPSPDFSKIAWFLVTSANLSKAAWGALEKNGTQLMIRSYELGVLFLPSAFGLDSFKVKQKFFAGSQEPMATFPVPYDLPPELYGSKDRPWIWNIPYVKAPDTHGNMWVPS
#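 Recombinant human Tdp1 (E. coli-expressed, 1 nM final) preincubated with compounds 15 min at room temperature, then 5'-biotin/3'-phosphotyrosine-FITC DNA substrate (15 nM final) added for 5 min. AlphaScreen beads (10 ug/ml final) added 10 min; cleavage lowers signal.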
# TDP1 cell noCPT = qHTS for Inhibitors of human tyrosyl-DNA phosphodiesterase 1 (TDP1): qHTS in cells in absence of CPT; DT40 Tdp1-/- hTDP1 cells, no CPT, ATP luminescence, 48 h; Potency, µM (doses to about 46.2 µM), inactives show at the highest dose activity change, negative = growth inhibition, usual class: inhibitors; 420,000 tested, 15% active; also: potency is read from the fitted curve at half-maximal effect; % is scaled to controls: 0 for no effect and ±100 for the full control effect; nearly all actives have a fitted effect of over 55% in size
#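 DT40 Tdp1-/-;hTDP1 cells, no CPT (DMSO vehicle only), 400 cells/well; compounds pin-transferred; ≥48 hr, 37 °C; CellTiter-Glo 30 min RT dark, luminescence read.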
# IL1B secr inh = inhibitors of inflammasome signaling (IL-1 beta secretion); THP-1 LPS/ATP IL-1B secretion, AlphaLISA, 16 h; stronger effect = lower value; activity change, % at 57.5 µM; 360,000 tested, 4.7% active; AID 743279; in the data active = activity change below about -50%; inconclusive = mostly about -30% to -49%; also: % is scaled to controls: 0 for no effect and ±100 for the full control effect
#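 Secreted IL-1B measured by AlphaLISA bead assay after 16 h compound exposure of THP-1 cells; compounds (final up to 57.5 uM) added 1 h before LPS (250 ng/mL) and ATP (1.25 mM) stimulation; lower signal means less secretion.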
# TDP1 cell CPT = DT40-hTDP1 cell growth loss with CPT; Potency, µM (series often up to 46.2 µM), for inactives: top-dose activity change, negative = growth inhibition, hits mostly inhibitors; chicken DT40 Tdp1-/-;hTDP1 cells + 20 nM CPT, ATP luminescence, 48 h; 420,000 tested, 12% active; also: potency is read from the fitted curve at half-maximal effect; % is scaled to controls: 0 for no effect and ±100 for the full control effect; nearly all actives have a fitted effect of over 55% in size
#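 Chicken DT40 Tdp1-/- cells stably complemented with human TDP1 were seeded at 400 cells/well in medium containing 20 nM camptothecin, exposed to pin-transferred compounds, and grown at 37 °C for at least 48 hr. Viability was read as ATP luminescence.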
# * = called active by the depositor; u = inconclusive; x = no result given; ! = not confirmed by another sample; [ ] = remark or other dose. Unless noted, calls follow the shape of the dose curve; as a rule, active = well fitted curve in the direction sought with a large enough effect; inconclusive = small, poorly fitted or top-dose-only effect, or another doubt; inactive = no such curve, though single readings can be large; an effect the other way counts as inactive or inconclusive.
SMILES,HepG2 tox,TGFb SMAD3 inh,TDP1 block,TDP1 cell noCPT,IL1B secr inh,TDP1 cell CPT
COc1ccc(-c2cc(OC)c3c(C)oc(C)c3c(=O)c2)cc1OC,-14%,3%,2%,u,u,u
Cc1ccc(C(=O)Nc2ccc(Nc3ccccc3)cc2)cc1Br,-23%,-10%,x,4.1µM*,x,6.5µM*
O=C(Nc1ccc2ccccc2c1)C(c1ccccc1)n1c(=O)c(-c2cc3ccccc3[nH]2)nc2ccccc21 (stereo unspecified),x,x,x,16µM*,67,u
COc1cc(-c2cc(OC)c3c(C)oc(C)c3c(=O)c2)ccc1OC(=O)c1cccc(C)c1,1%,0%,5%,13µM*,x,23µM*
COc1cccc(Cn2c(-c3nonc3N)nc3ccccc32)c1,-23%,-23%,5%,2.9µM*,50,2.9µM*
OC1(c2ccc3c(c2)CN(Cc2ccco2)CCO3)CCN(c2ccccc2F)CC1,x,x,x,u,x,-1%[9.04 µM]
O=C(NCc1nnc2n1CCN(Cc1ccc(C(F)(F)F)cc1)CC2)c1ccccn1,x,x,x,-13%,x,3%[9.04 µM]
COc1ccccc1-c1noc(CCC(=O)Nc2cccc(C)c2)n1,0%,-38%,3%,u,-7,u
C=CCNC(=S)N/N=C/c1ccc(N(CC)Cc2ccccc2)cc1,-3%,-17%,5%,18µM*,-6,21µM*
Cc1ccc(C)c(S(=O)(=O)c2nnn3c2nc(Nc2ccc(C)c(C)c2)c2ccccc23)c1,-15%,1%,4%,-5%,x,-1%
COc1ccc(S(=O)(=O)N(C)Cc2nc(-c3cccc(C)c3)no2)cc1,-33%,-13%,2%,u,x,u
COc1cc2c(cc1OC)C(=O)N1[C@H]3c4ccccc4OC[C@@H]3[C@H](c3ccccc3)[C@]1(C)C(=O)N2,-2%,-26%,x,15µM*,u,u
CC(C)(C)c1cc(C(=O)N/N=C/c2ccc(F)cc2)n(-c2ccccc2)n1,9%,-27%,3%,23µM*,11,18µM*
CC(=O)Nc1cc(-c2ccc(N)nc2)cn2c(-c3cccc(C(F)(F)F)c3)cnc12,-15%,-17%,x,15µM*,0,u
COc1ccc(CCNC2CC(=O)N(CCc3ccccc3)C2=O)cc1OC (stereo unspecified),1%,-1%,-4%,-17%,-1,0%
Cc1nn(Cc2ccc(Cl)cc2)c(C)c1NC(=O)c1noc2c1CCc1ccccc1-2,-42%,u,6%,13µM*,0,13µM*
COc1ccc(C=NNC(=O)c2ccccc2OCc2ccc(F)cc2)c(OC)c1,7%,3%,-1%,u,29,u
Cc1cccc(Nc2nc(N)nc(CCl)n2)c1,-10%,u,1%,21µM*,-106*,13µM*
CC1(C(=O)NS(=O)(=O)c2ccccc2)CCN1C(=O)CC(c1ccccc1)c1ccccc1 (stereo unspecified),17%,30%,x,u,23,u
CN(C(=O)CSc1nnc(-c2ccco2)n1Cc1ccccc1)C1CCS(=O)(=O)C1 (stereo unspecified),-3%,6%,0%[56.1 µM],2%,9,1%
CCOC(=O)N1CCN(C(=O)C2CCCN(S(=O)(=O)c3ccc(F)cc3)C2)CC1 (stereo unspecified),-7%,-23%,5%,-21%,-10,u
Cc1ccc(S(=O)(=O)N2[C@H](CC(=O)OCc3ccccc3)OC[C@@H]2C)cc1,x,x,x,u,22,-30%
CCCCc1c(-c2ccccc2F)ncn1CCc1ccccc1OC,x,x,x,16µM*,-59*,26µM*
CCOC(=O)[C@H]1[C@H]2COc3ccc(Cl)cc3[C@@H]2N2C(=O)c3cc(Cl)ccc3NC(=O)[C@@]12C,-21%,u,2%,u,-18,13µM*
CC(/C=C(\NC(=O)c1ccccc1)C(=O)N=Nc1c(O)[nH]c2ccc(C)cc12)=C\c1ccccc1,2%,-3%,6%,8.2µM*,-8,8.2µM*
SMILES,HepG2 tox,TGFb SMAD3 inh,TDP1 block,TDP1 cell noCPT,IL1B secr inh,TDP1 cell CPT
CCOC(=O)[C@H]1[C@H]2COc3ccccc3[C@@H]2N2C(=O)c3cc(Br)ccc3NC(=O)[C@@]12C,-6%,u,0%,-3%,u,-15%
COCCNC(=O)C1CCCN(Cc2cccc(Cl)c2)CC1 (stereo unspecified),-13%,-11%,x,-14%,16,-23%
CCNC(=O)c1ccccc1SCC(=O)Nc1ccc(F)cc1,9%,13%,9%,u,-8,16µM*
OCCCCNCc1ccc(OCc2ccccc2Cl)cc1,-34%,0%,6%,u,-23,u
CC1(C)CC(=O)C(CO)=C(c2cccc3ccccc23)C1=O,3%,0%,2%,-15%,4,0%
C=C1CC(COc2cc(=O)oc3ccccc23)(c2ccccc2)OC1=O (stereo unspecified),6.3µM*,5µM*,x,1.6µM*,-117*,1.2µM*
O=C(Nc1ccccc1)c1ccc(NC2CCCCC2)c(S(=O)(=O)N2CCOCC2)c1,-3%,-8%,0%,u,-52*,u
CC1CCCC(C)N1CCNC(=O)CCc1nnc2n(Cc3ccccc3)c(=O)c3ccccc3n12 (stereo unspecified),-11%,3%,x,-17%,u,-11%
C[C@@H]1CN([C@@H](C)CO)S(=O)(=O)c2ccc(Br)cc2O[C@H]1CN(C)Cc1ccccn1,0%,-17%,x,23µM*,10,15µM*
NC(c1csc(NC(=O)Nc2cccc(Cl)c2)n1)C1CCCCC1 (stereo unspecified),-105%,u,x,u,-96*,18µM*
COc1cccc(S(=O)(=O)N(C)C[C@@H]2OCc3cnnn3CCCC(=O)N([C@H](C)CO)C[C@@H]2C)c1,-1%,-7%,x,-21%,2,-6%
NC(=O)c1cccc(-c2coc3c(C(=O)NCc4cccnc4)cccc23)c1,-22%,4%,x,23µM*,66,21µM*
CCCN(CCC)c1ccc(C2N=C(N)Nc3nc4ccccc4n32)cc1 (stereo unspecified),-61%,u,6%,16µM*,x,23µM*
Cc1ccc(C(C)C)c(OCc2ccc(C(=O)N/N=C/c3ccc(O)cc3O)cc2)c1,-96%,u,8%,18µM*,51,u
C=CC(C1=CC(=O)C(OC)=CC1=O)c1ccc(O)cc1 (stereo unspecified),x,x,11%[56.1 µM],u,x,u
